Screens: PubChem, National Center for Advancing Translational Sciences (NCATS)
HEK293 tox: HEK 293 cell cytotoxicity. HEK 293 viability, ATP luminescence (CellTiter-Glo), 48-72 h. Potency, µM (highest dose often 115 µM), without a hit: at the highest dose activity change, negative = cytotoxicity, most hits filed as inhibitors. 94,000 tested, 6.6% active. AID 1345083; note: nearly all actives have a fitted effect of over 60% in size
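250 HEK 293 cells/well; compound by pintool; incubated 48 or 72 hr at 37 degree Celsius; CellTiter-Glo added, 10 min RT, luminescence imaged.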
hNpr1 antagonist: antagonists of human natriuretic peptide receptor Npr1; P16066; Potency, µM (titrated, usually from 46.3 µM), for inactives: top-dose activity change, negative = inhibition, usual class: inhibitors; HEK293 hNpr1 GloSensor cGMP, ANP-stimulated luminescence; 76,000 tested, 1.6% active; calls by dose curve; note: nearly all actives have a fitted effect of over 60% in size
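HEK293 cells stably expressing human Npr1 and cGMP GloSensor pGS-40F, loaded 2 h with 2% GloSensor reagent, given compound 30 min at room temperature. Luminescence read before and 20 min after 0.1 nM hNppA.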
3T3 cytotox: NIH 3T3 cell cytotoxicity; 94,000 tested, 4.3% active; AID 1345082; Potency, µM (doses to about 96.7 µM), for the others: at the highest dose activity change, negative = cytotoxicity, hits mostly inhibitors; NIH 3T3 viability, CellTiter-Glo ATP luminescence, 48-72 h; note: nearly all actives have a fitted effect of over 55% in size
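Viability of NIH 3T3 cells after 48 or 72 hr compound treatment at 37 °C was assessed by CellTiter-Glo, with luminescence imaged following a 10 min room-temperature step.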
GPT2 inh: GPT2 alanine aminotransferase inhibition; Q8TD30; Recombinant GPT2, coupled pyruvate oxidase/HRP Amplex Red fluorescence; Potency, µM (highest dose often 57.7 µM), inactives show at the top dose activity change, negative = inhibition, actives largely listed as inhibitors; 100,000 tested, 0.25% active; note: nearly all actives have a fitted effect of over 60% in size
Target sequence (Q8TD30 whole entry, looked up): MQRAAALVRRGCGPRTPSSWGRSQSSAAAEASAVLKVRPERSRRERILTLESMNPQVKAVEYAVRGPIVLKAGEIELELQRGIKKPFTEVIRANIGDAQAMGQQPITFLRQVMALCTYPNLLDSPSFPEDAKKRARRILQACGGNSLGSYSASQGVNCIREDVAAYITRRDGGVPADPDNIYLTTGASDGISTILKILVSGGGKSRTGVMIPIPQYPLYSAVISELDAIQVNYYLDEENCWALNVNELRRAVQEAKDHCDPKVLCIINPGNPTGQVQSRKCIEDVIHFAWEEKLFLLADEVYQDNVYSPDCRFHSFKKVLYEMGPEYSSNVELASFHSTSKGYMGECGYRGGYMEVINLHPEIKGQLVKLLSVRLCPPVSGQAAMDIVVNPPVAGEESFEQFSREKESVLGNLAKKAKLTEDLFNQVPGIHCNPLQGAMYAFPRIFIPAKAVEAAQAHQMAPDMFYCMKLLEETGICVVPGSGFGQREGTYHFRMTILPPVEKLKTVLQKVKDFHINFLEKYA
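Recombinant GPT2 (10ng/uL) with 250uM a-KG and 2mM L-alanine, 30 min at room temperature, in HEPES pH 7.5 buffer. Pyruvate detected by pyruvate oxidase/HRP/Amplex Red fluorescence after 30 min in the dark; AOA (50uM) as positive control.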
FLuc inh: inhibitors of firefly (Photinus pyralis) luciferase | P08659 | purified P. pyralis luciferase, luminescence, biochemical | Potency, µM (doses to about 115 µM), actives largely listed as inhibitors | 76,000 tested, 2.5% active | AID 1347043; note: nearly all actives have a fitted effect of over 65% in size
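Inhibitors were tested against purified firefly luciferase in a biochemical, low-substrate format (both substrates at 10uM) and luminescence measured with a CCD imager.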
* marks the source's active call; other numbers are inactive results; i = inactive; ? = inconclusive; . = not tested or not shown; ! = not active in a repeat; [ ] = dose if it differs, or a comment. This is a sample that favours compounds with a hit; in the whole collection about 10% have one here. Unless noted, calls come from the whole dose curve; as a rule, active = well fitted curve in the direction sought with a large enough effect; inconclusive = small, poorly fitted or top-dose-only effect, or another doubt; inactive = no such curve, though single readings can be large; an effect the other way counts as inactive or inconclusive. % is set by controls: 0 for no effect and ±100 for the full control effect; potency is the fitted concentration of half-maximal effect.

SMILES	HEK293 tox	hNpr1 antagonist	3T3 cytotox	GPT2 inh	FLuc inh
O=C(Cc1ccccc1)N1CCCN(c2cc(-c3ccc(Cl)cc3)[nH]n2)CC1	40µM*	?	?	-26%	i
O=C(NCc1cccnc1Oc1ccc(F)cc1F)c1cc(C2CC2)[nH]n1	8.9µM*	-20%	?	4%	i
O=C1[C@@H]2C[C@@H](CN2Cc2cnc3ccccc3c2)Oc2ccccc2N1CC1CC1	50µM*	-23%[70.6 µM]	?	i	i
CCOc1ccccc1C(=O)NC1CCCN(c2cc(-c3ccc(OC)cc3)[nH]n2)C1 (centres undefined)	?	-20%	?	-17%	i
CC(=O)N1CCc2cc(S(=O)(=O)CCC(=O)N3CCCC(Cc4nncn4CC4CC4)C3)ccc21 (centres undefined)	-23%	2%	-4%	4%	i
COc1ccccc1CNC(=O)C[C@@H]1CCNC[C@@H]1Cc1cc(-c2ccccc2)on1	63µM*	-22%[70.6 µM]	79µM*	-19%[88.5 µM]	i
CN1c2cc(C(=O)Nc3ccc4c(c3)OCCO4)ccc2C(=O)N2CCCCCC21 (centres undefined)	?	-6%	?	-3%	13µM*
FC(F)(F)c1ccc(N2CCC(N[C@@H]3C[C@@H]4OCC[C@@H]43)CC2)nc1	?	-9%	?	-15%	i
Cc1ccccc1C(=O)NC1CCN(C(=O)c2ccc(-c3ncccc3C#N)cc2)CC1	-27%	.	-25%	-3%	.
O=C(NC1CC1)C1CCCN1c1nc2ncccc2o1 (centres undefined)	i	1%[70.6 µM]	-8%[138 µM]	0%[88.5 µM]	i
COc1ccccc1Nc1cnc2ccc(-c3ccccc3OC)nn12	?	-9%[70.6 µM]	?	3%[88.5 µM]	i
CCOc1ccc(-c2cc3c(=O)n(CCNC(=O)c4ccc(C)c(C)c4)ccn3n2)cc1	3%	8%	-10%	i	i
Cc1ccccc1CN1Cc2nc(-c3c(C)noc3C)ccc2OCC1=O	?	-1%[70.6 µM]	?	-6%[88.5 µM]	i
COc1cccc(-c2cc(C(=O)NCc3cccs3)c3cnn(C)c3n2)c1	?	.	25µM*!	.	.
COc1ccc2c(c1)CN(Cc1ccccc1)C(=O)CCN2C(C)=O	-20%	.	?	.	.
COc1cc(OC)cc(C(=O)NC2CCN(c3cc(-c4ccc(F)cc4)[nH]n3)CC2)c1	?	-22%	35µM*	-12%	i
O=C(C1CCCN(Cc2cccc(-c3ccc(F)cc3F)c2)C1)N1CCN(c2ncccn2)CC1 (centres undefined)	40µM*	.	?	i	.
COc1cc(OC)cc(C(=O)N2CCC3(CC2)NC(=O)N(c2ccc(F)cc2)N3)c1	28µM*	-26%	25µM*	?	i
COc1cncc(Nc2cnc3ccc(-c4ccccc4OC)nn23)c1	?	?	?	?	i
COc1ccc(Cl)cc1NC(=O)CCC1CCCN(Cc2ccc(C)s2)C1 (centres undefined)	?	-12%	?	i	i
O=C(O)c1ccc(CC2CCN(C(=O)c3ccccc3Cl)C2)cc1 (centres undefined)	-3%	5%	-3%	i[11.5 µM]	i
Cn1cc(CN2CCN(C(=O)c3c[nH]c4ccccc34)CC2)ccc1=O	-30%	-2%	-16%	i	32µM*
O=C(CC(c1ccccc1)c1ccc2c(c1)OCO2)N1CCSCC1 (centres undefined)	?	?	-25%	-2%	i
Cc1noc(C)c1-c1ccc2c(n1)CN(Cc1ccc(F)cc1)C(=O)CO2	?	-16%[70.6 µM]	?	5%[88.5 µM]	i
COc1ccc(NC(=O)N2CCCC(Cn3cnc4cccnc43)C2)cc1F (centres undefined)	7%	-2%	i	i	i
SMILES	HEK293 tox	hNpr1 antagonist	3T3 cytotox	GPT2 inh	FLuc inh
COc1cccc(CNC(=O)CN2C(=O)NC(c3ccccc3Cl)C3=C2COC3=O)c1 (centres undefined)	?	3%	-16%	0%	i
Cn1ncc2c(C(=O)N3CCN(c4ncccn4)CC3)cc(-c3ccc(Cl)nc3)nc21	?	.	35µM*!	?	.
COCc1cc(NCc2cccnc2Oc2cccc(C(F)(F)F)c2)ncn1	50µM*	-7%	-32%	4%	i
Cc1ccc(-c2cc3c(ccn3C)c(C(=O)NCCc3cnc[nH]3)n2)cn1	?	5%[70.6 µM]	28µM*	-13%[88.5 µM]	i
CCn1cc(S(=O)(=O)N2CCCC2Cc2noc(-c3ccccc3)n2)cn1 (centres undefined)	45µM*	.	?	i	.
COc1ccc(-c2cn3cc(C(=O)N(C)C)nc3s2)cc1	?	.	89µM*	-9%[88.5 µM]	.
O=S1(=O)NC2(CCCN(Cc3ccc(Cl)cc3)C2)COc2ccccc21 (centres undefined)	?	.	45µM*	3%	.
COc1ccc(CC(=O)NC2CCN(c3cc(-c4ccc(Cl)cc4)[nH]n3)C2)cc1 (centres undefined)	28µM*	-30%	?	?	i
COc1ccc(Nc2ccnc(N3CCN([S+](=O)([O-])c4cccc(C(F)(F)F)c4)CC3)n2)cc1	32µM*	.	?	?	.
C=C(COC(=O)CC(C)C)C1Cc2cc(C(C)=O)ccc2O1 (centres undefined)	.	.	.	i	.
COC1CCN(c2cc(-c3ccsc3)nc3c(C)noc23)CC1	79µM*	-2%[70.6 µM]	?	i	i
Cc1ccc2c(c1)C(N1CCN(C)CC1)=Nc1cccnc1N2	.	.	.	i	.
CC(C(=O)N1CCCN(c2cc(-c3ccc(Cl)cc3)[nH]n2)CC1)c1ccccc1 (centres undefined)	40µM*	?	35µM*	?	?
COc1ccccc1-c1cccc(CN2CCC(NC(=O)Cc3cccc(Cl)c3)CC2)c1	?	.	25µM*	?	.
Cc1ccc(Cn2cc(-c3ccncc3)cc2C(=O)NC2CC2)cc1	?	-9%	?	?	45µM*
COc1ccc(-c2nc(C)nc3c2CN([S+](=O)([O-])c2ccc(C)cc2)CC3)cc1	-26%	0%	-22%	0%	i
O=C(NC1CCCCC1)c1ccc2nnc(-c3cccc(C(F)(F)F)c3)n2c1	32µM*	.	?	?	.
CCC(=O)N1CCCC(c2nc(-c3ccccc3)no2)CCNC(=O)CC1 (centres undefined)	-16%	-1%	-12%	-2%	i
O=C(C1CCCO1)N1CCc2c(n(Cc3ccccc3)n(-c3ccccc3)c2=O)C1 (centres undefined)	-6%[172 µM]	2%[70.6 µM]	32µM*	0%[88.5 µM]	i
CN(C)c1ccc(CN2CCCC3(C2)C(=NC2CCCC2)NC(=O)N3c2cc(F)cc(F)c2)cc1 (centres undefined)	-25%	.	-30%	-21%	.
